Results as given in PubChem BioAssay (Tox21).
Inconclusive results are not listed. Entries that show only a call come without a potency. More than one record can exist for a structure, and the calls need not agree. Active and inactive are the calls of the source. Unless noted, the call rests on the fitted dose curve; in most records, active means well fitted cell-killing curve with a large enough effect in the repeat runs; inconclusive means weak or mixed curves, or effect the other way; inactive means flat fitted curve, though single readings scatter.

Target: Thyrotropin-releasing hormone receptor (Homo sapiens) (UniProt P34981)
Sequence (P34981 whole entry, looked up): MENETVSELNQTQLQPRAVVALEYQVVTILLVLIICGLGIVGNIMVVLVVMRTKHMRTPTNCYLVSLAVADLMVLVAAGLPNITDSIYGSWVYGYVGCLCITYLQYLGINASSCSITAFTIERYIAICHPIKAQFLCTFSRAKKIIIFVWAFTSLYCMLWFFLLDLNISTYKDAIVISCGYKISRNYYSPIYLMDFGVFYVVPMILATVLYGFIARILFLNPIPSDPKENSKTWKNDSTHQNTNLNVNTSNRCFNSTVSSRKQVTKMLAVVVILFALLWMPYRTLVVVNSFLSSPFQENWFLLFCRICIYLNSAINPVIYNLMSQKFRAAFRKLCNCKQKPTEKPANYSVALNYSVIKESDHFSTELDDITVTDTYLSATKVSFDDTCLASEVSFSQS
Assay: qHTS assay to identify small molecule antagonists of the thyrotropin-releasing hormone receptor (TRHR) signaling pathway (AID 1346877; active means well fitted inhibition curve with a large enough effect in the repeat runs, not every such curve was filed as active; further: potency means the concentration at half of the fitted maximal effect)
Conditions: TRHR-HEK293, TRH-induced calcium fluorescence, antagonist mode; series mostly up to 51.3 µM
How it was run: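 Cells (TRHR-HEK293) are plated and kept 18 h at 37 °C/5% CO2. A calcium-sensitive dye is added for 2 h, compound follows for 5 min at room temperature, and TRH is then given at 1 nM final.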

Question: With `Cc1ccc(C)cc1` as the compound, how does the Potency read?
Answer: inactive

Question: With `Cc1ccc(C(C)C)cc2c(C)ccc1-2` as the compound, how does the Potency read?
Answer: inactive

Question: For `CC(C)NC[C@@H](O)COc1ccc(CC(N)=O)cc1`, which Potency is on record?
Answer: inactive

Question: With `CC(C)CCOC(=O)/C=C/c1ccccc1` as the compound, how does the Potency read?
Answer: inactive

Question: Which Potency does the source give for `C=CCn1c(=O)n(CC=C)c(=O)n(CC=C)c1=O` here?
Answer: inactive

Question: For `CC(C)CCCCCOC(=O)CCS`, which Potency is on record?
Answer: inactive

Question: With `CCCC[P+](C)(CCCC)CCCC` as the compound, how does the Potency read?
Answer: inactive

Question: With `Sc1nc2ccccc2s1` as the compound, how does the Potency read?
Answer: inactive

Question: With `O=C(/C=C/c1ccc(O)c(O)c1)O[C@@H](C(=O)O)[C@@H](OC(=O)/C=C/c1ccc(O)c(O)c1)C(=O)O` as the compound, how does the Potency read?
Answer: inactive

Question: With `NC[C@H]1O[C@H](O[C@H]2[C@H](O[C@@H]3O[C@H](CO)[C@@H](O)[C@H]3O)C(O)[C@H](N)C[C@@H]2N)[C@H](N)[C@@H](O)[C@@H]1O` (stereo not given in full) as the compound, how does the activity, negative = inhibition read?
Answer: 3.15% [at 4.65 µM] (inactive)

Question: Which Potency does the source give for `Cc1c(C)c2c(c(C)c1O)CC[C@@](C)(CCC[C@H](C)CCC[C@H](C)CCCC(C)C)O2` here?
Answer: inactive

Question: Which Potency does the source give for `OC[C@@H](O)[C@@H](O)CO` here?
Answer: inactive

Question: With `CCCCCc1ccc(Cl)cc1` as the compound, how does the Potency read?
Answer: inactive

Question: With `CCOC(=O)Cn1cccc1-c1nc(-c2ccc(OC)cc2)c(-c2ccc(OC)cc2)s1` as the compound, how does the Potency read?
Answer: inactive

Question: With `Nc1nc(N)nc(-c2cc(Cl)ccc2Cl)n1` as the compound, how does the Potency read?
Answer: inactive

Question: With `CCCCCC(C)OC(=O)COc1ccc(Cl)c2cccnc12` (stereo not given) as the compound, how does the Potency read?
Answer: inactive

Question: For `O=C1c2ccccc2C(=O)N1SC1CCCCC1`, which Potency is on record?
Answer: 30.1 µM (active) and inactive

Question: For `NC(=S)NC(N)=S`, which Potency is on record?
Answer: inactive

Question: Which Potency does the source give for `C=CCCC(=O)/C=C/C1C(C)=CCCC1(C)C` (stereo not given) here?
Answer: inactive

Question: Which Potency does the source give for `CC1(C)CC(O)CC(C)(C)N1` here?
Answer: inactive

Question: Which Potency does the source give for `OC[C@H]1O[C@H](O[C@H]2O[C@H](CO)[C@@H](O)[C@H](O)[C@H]2O)[C@H](O)[C@@H](O)[C@@H]1O` here?
Answer: inactive

Question: Which activity, negative = inhibition does the source give for `C[C@H]1NCc2cc(-c3ccc4c(=O)c(C(=O)O)cn(C5CC5)c4c3OC(F)F)ccc21` here?
Answer: 5.68% [at 10.5 µM] (inactive)

Target: Thyrotropin-releasing hormone receptor (Homo sapiens) (UniProt P34981)
Assay: qHTS assay to identify small molecule agonists of the thyrotropin-releasing hormone receptor (TRHR) signaling pathway (AID 1346891; calls by dose curve;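 further: HEK293 cells expressing TRHR with calcium dye readout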)
Conditions: TRHR-HEK293 calcium fluorescence, agonist mode; series mostly up to 57.6 µM
How it was run: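 Kinetic fluorescence (3 min, 1 s intervals) reported intracellular calcium after compound transfer onto TRHR-Hek293 cells pre-loaded with dye for 2 h at 37 °C.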

Question: With `Cc1ccc(C)cc1` as the compound, how does the outcome read?
Answer: inactive

Question: With `Cc1ccc(C(C)C)cc2c(C)ccc1-2` as the compound, how does the outcome read?
Answer: inactive

Question: For `CC(C)NC[C@@H](O)COc1ccc(CC(N)=O)cc1`, which outcome is on record?
Answer: inactive

Question: Which outcome does the source give for `CC(C)CCOC(=O)/C=C/c1ccccc1` here?
Answer: inactive

Question: For `C=CCn1c(=O)n(CC=C)c(=O)n(CC=C)c1=O`, which outcome is on record?
Answer: inactive

Question: Which outcome does the source give for `CC(C)CCCCCOC(=O)CCS` here?
Answer: inactive

Question: With `CCCC[P+](C)(CCCC)CCCC` as the compound, how does the outcome read?
Answer: inactive

Question: For `Sc1nc2ccccc2s1`, which outcome is on record?
Answer: inactive

Question: With `O=C(/C=C/c1ccc(O)c(O)c1)O[C@@H](C(=O)O)[C@@H](OC(=O)/C=C/c1ccc(O)c(O)c1)C(=O)O` as the compound, how does the outcome read?
Answer: inactive

Question: Which activation does the source give for `NC[C@H]1O[C@H](O[C@H]2[C@H](O[C@@H]3O[C@H](CO)[C@@H](O)[C@H]3O)C(O)[C@H](N)C[C@@H]2N)[C@H](N)[C@@H](O)[C@@H]1O` (stereo not given in full) here?
Answer: -0.179% [at 5.23 µM] (inactive)

Question: With `Cc1c(C)c2c(c(C)c1O)CC[C@@](C)(CCC[C@H](C)CCC[C@H](C)CCCC(C)C)O2` as the compound, how does the outcome read?
Answer: inactive

Question: Which outcome does the source give for `OC[C@@H](O)[C@@H](O)CO` here?
Answer: inactive

Question: With `CCCCCc1ccc(Cl)cc1` as the compound, how does the outcome read?
Answer: inactive

Question: With `CCOC(=O)Cn1cccc1-c1nc(-c2ccc(OC)cc2)c(-c2ccc(OC)cc2)s1` as the compound, how does the outcome read?
Answer: inactive

Question: Which outcome does the source give for `Nc1nc(N)nc(-c2cc(Cl)ccc2Cl)n1` here?
Answer: inactive

Question: For `CCCCCC(C)OC(=O)COc1ccc(Cl)c2cccnc12` (stereo not given), which outcome is on record?
Answer: inactive

Question: For `O=C1c2ccccc2C(=O)N1SC1CCCCC1`, which outcome is on record?
Answer: inactive

Question: Which outcome does the source give for `NC(=S)NC(N)=S` here?
Answer: inactive

Question: For `C=CCCC(=O)/C=C/C1C(C)=CCCC1(C)C` (stereo not given), which outcome is on record?
Answer: inactive

Question: For `CC1(C)CC(O)CC(C)(C)N1`, which outcome is on record?
Answer: inactive

Question: For `OC[C@H]1O[C@H](O[C@H]2O[C@H](CO)[C@@H](O)[C@H](O)[C@H]2O)[C@H](O)[C@@H](O)[C@@H]1O`, which outcome is on record?
Answer: inactive

Question: With `C[C@H]1NCc2cc(-c3ccc4c(=O)c(C(=O)O)cn(C5CC5)c4c3OC(F)F)ccc21` as the compound, how does the activation read?
Answer: 0.004% [at 11.8 µM] (inactive)

System: not listed separately
Assay: Human pregnane X receptor (PXR) small molecule agonists, qHTS cell viability counter screen (AID 1346977); further: nearly all actives have a fitted effect of over 50% in size
Conditions: PXR-Luc HepG2 viability, CellTiter-Fluor, 24 h; series mostly up to 92.4 µM
How it was run: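 HepG2 cells stably carrying the PXR-Luc reporter are cultured with 5% charcoal-stripped FBS and treated with compounds for 24hr. CellTiter-Fluor is added at 23hr and fluorescence is read after 1hr.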

Question: Which Potency does the source give for `Cc1ccc(C)cc1` here?
Answer: inactive

Question: Which Potency does the source give for `COC(=O)c1ccccc1C` here?
Answer: inactive

Question: For `Cc1ccc(C(C)C)cc2c(C)ccc1-2`, which Potency is on record?
Answer: inactive

Question: With `CCc1ccc(Br)cc1` as the compound, how does the Potency read?
Answer: inactive

Question: For `CC(C)NC[C@@H](O)COc1ccc(CC(N)=O)cc1`, which Potency is on record?
Answer: inactive

Question: For `CCC(C)[O-].CCC(C)[O-].CCOC(=O)/C=C(/C)[O-].[Al+3]`, which Potency is on record?
Answer: inactive

Question: For `COC(C)=O`, which Potency is on record?
Answer: inactive

Question: Which Potency does the source give for `CC(C)CCOC(=O)/C=C/c1ccccc1` here?
Answer: inactive

Question: With `Cc1cccc(C)c1NC(=O)c1ccc(N)cc1` as the compound, how does the Potency read?
Answer: inactive

Question: Which Potency does the source give for `O[C@@H]([C@H](O)[C@H](O)CBr)[C@H](O)CBr` here?
Answer: inactive

Question: Which activity change, negative = cytotoxicity does the source give for `CC(C)Cn1cnc2c(N)nc3ccccc3c21` here?
Answer: -9.27% [at 19 µM] (inactive)

Question: With `CC(C)CCCCCOC(=O)CCS` as the compound, how does the Potency read?
Answer: inactive

Question: Which Potency does the source give for `CCCC[P+](C)(CCCC)CCCC` here?
Answer: inactive

Question: With `Sc1nc2ccccc2s1` as the compound, how does the Potency read?
Answer: inactive

Question: With `NC[C@H]1O[C@H](O[C@H]2[C@H](O[C@@H]3O[C@H](CO)[C@@H](O)[C@H]3O)C(O)[C@H](N)C[C@@H]2N)[C@H](N)[C@@H](O)[C@@H]1O` (stereo not given in full) as the compound, how does the activity change, negative = cytotoxicity read?
Answer: 22.9% [at 8.39 µM] (inactive)

Question: With `Cc1c(C)c2c(c(C)c1O)CC[C@@](C)(CCC[C@H](C)CCC[C@H](C)CCCC(C)C)O2` as the compound, how does the Potency read?
Answer: inactive

Question: With `Cc1c(F)c(N2CCNC(C)C2)cc2c1c(=O)c(C(=O)O)cn2C1CC1` (stereo not given) as the compound, how does the Potency read?
Answer: inactive

Question: For `OC[C@@H](O)[C@@H](O)CO`, which Potency is on record?
Answer: inactive

Question: With `CCCCCc1ccc(Cl)cc1` as the compound, how does the Potency read?
Answer: inactive

Question: With `CCOC(=O)Cn1cccc1-c1nc(-c2ccc(OC)cc2)c(-c2ccc(OC)cc2)s1` as the compound, how does the Potency read?
Answer: inactive

Question: With `C=Cc1cccc(C)c1` as the compound, how does the Potency read?
Answer: inactive

Question: For `Nc1nc(N)nc(-c2cc(Cl)ccc2Cl)n1`, which Potency is on record?
Answer: inactive

Question: Which Potency does the source give for `CCCCCC(C)OC(=O)COc1ccc(Cl)c2cccnc12` (stereo not given) here?
Answer: inactive

Question: With `O=C1OC2(c3ccc(O)cc3Oc3cc(O)ccc32)c2ccc(N=C=S)cc21` as the compound, how does the Potency read?
Answer: inactive

Question: For `CC(C)(C)NSc1nc2ccccc2s1`, which Potency is on record?
Answer: inactive

Question: For `CCCCC(CC)COC(=O)CCCCC(=O)OCc1ccccc1` (stereo not given), which Potency is on record?
Answer: inactive

Question: Which Potency does the source give for `Cc1c(C)c2c(c(C)c1OC(=O)c1cccnc1)CC[C@@](C)(CCC[C@H](C)CCC[C@H](C)CCCC(C)C)O2` here?
Answer: inactive

Question: With `[Cu+]` as the compound, how does the Potency read?
Answer: inactive

Question: With `O=C(O)c1cc(-c2ccc(F)cc2F)ccc1O` as the compound, how does the Potency read?
Answer: inactive

Question: Which Potency does the source give for `O=C1c2ccccc2C(=O)N1SC1CCCCC1` here?
Answer: inactive

Question: With `NC(=S)NC(N)=S` as the compound, how does the Potency read?
Answer: inactive

Question: With `C=CCCC(=O)/C=C/C1C(C)=CCCC1(C)C` (stereo not given) as the compound, how does the Potency read?
Answer: inactive

Question: Which Potency does the source give for `CC/C=C\CCCCCO` here?
Answer: inactive

Question: Which Potency does the source give for `CC1(C)CC(O)CC(C)(C)N1` here?
Answer: inactive

Question: With `OC[C@H]1O[C@H](O[C@H]2O[C@H](CO)[C@@H](O)[C@H](O)[C@H]2O)[C@H](O)[C@@H](O)[C@@H]1O` as the compound, how does the Potency read?
Answer: inactive

Question: For `C[C@H]1NCc2cc(-c3ccc4c(=O)c(C(=O)O)cn(C5CC5)c4c3OC(F)F)ccc21`, which activity change, negative = cytotoxicity is on record?
Answer: 2.7% [at 19 µM] (inactive)
